Assay results reported in PubChem BioAssay AID1626 (SRMLSC, 2009).
The whole screen tested about 220,000 compounds, of which about 2,000 (0.91%) were called active. Not shown: some 2% with an inconclusive outcome. A selection follows. Results with a measured potency or affinity are listed apart. Unmarked numbers belong to inactive results. Cut-off read from the data, not from the text of the source: inconclusive = inhibition above about 80% without an active follow-up result; inactive = below that; test concentration not stated here.

Assay: M. tuberculosis H37Rv growth inhibitors, H37Rv strain (AID 1626);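 note: bacteria incubated seven days before Alamar blue readout; 0% = bacteria only wells and 100% = bacteria with antibiotic wells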
Details: active compounds read high, concentration not given here

Compound | inhibition [%]
COc1cccc(-c2ccc(C#N)c(=O)[nH]2)c1 | -3.44
O=C(Nc1cccc(O)c1)c1cccc(S(=O)(=O)N2CCCC2)c1 | -5.4
CC(=O)Nc1ccccc1O | -3.72
O=C(Nc1ccccc1O)c1ccccc1O | 0.57
C/C(=C\C(=O)c1cccnc1)Nc1ccc(O)cc1 | -6.05
C/C(=C\C(=O)c1ccccc1)Nc1ccc(O)cc1 | -1.7
COc1ccc(NC(=S)NC(C)c2ccncc2)cc1OC (stereo unspecified) | 0.92
O=C(O/N=C(\c1ccccc1)c1ccccn1)c1cccc2ccccc12 | 4.72
CCN(CC(=O)NCc1cccs1)c1ccc(S(=O)(=O)N2CCN(C)CC2)cn1 | -7.08
COc1ccc(-c2csc(/C(C#N)=C\c3ccc(OC)c([N+](=O)[O-])c3)n2)cc1 | 5.82
COc1ccc(-c2csc(/C(C#N)=C\c3ccc(O)c([N+](=O)[O-])c3)n2)cc1OC | 73.4
COc1ccc(S(=O)(=O)N2CCCCC2)cc1NC(=O)c1cc(C)on1 | -0.76
CNC(=S)Nn1cnc2ccccc21 | 0.16
c1ccc(-c2ccc(-n3ccnc3)cc2)cc1 | 1.87
COc1ccc(-n2ccnc2)cc1 | 1.8
COc1ccc(OC)c(N2C(=O)CC(Cc3ccc(Cl)cc3)C2=O)c1 (stereo unspecified) | -4.41
Cc1nc2ccccc2c(=O)n1/N=C/C=C/c1ccccc1 | -2.49
COc1cc2c(cc1OC)C1(NCC2)C(=O)Nc2ccccc21 (stereo unspecified) | 0.79
COc1ccc2c(c1)C1(Nc3ccccc3C(=O)N1c1ccccc1)C(=O)N2 (stereo unspecified) | -1.38
COc1ccc(C(=O)C2CCCN(Cc3ccc4nonc4c3)C2)c(OC)c1 (stereo unspecified) | 4.61
CC(C)NC(=O)NC(=O)CSc1ccccc1F | 8.25
Nc1[nH]ncc1-c1ccccc1 | 48.5
COc1ccc(-c2cn[nH]c2N)cc1 | 3.3
O=C(NCc1cn2ccsc2n1)c1cccs1 | 2.94
O=C(COC(=O)c1cc(S(=O)(=O)N2CCOCC2)ccc1O)Nc1cc(S(=O)(=O)N2CCCC2)ccc1Cl | -7.64
Cc1cccnc1NC(=O)Nc1ccccc1 | -2.38

Compound | inhibition [%]
Cc1ccc(C(=O)Nc2ccc3c(c2)CCC3)cc1 | 27.7
Cc1nc(NC(=O)c2ccc(F)cc2)sc1C(=O)Nc1ccc2c(c1)CCC2 | 10.8
O=C1CC2(CCCCCC2)Oc2ccc(Cl)cc21 | -6.31
COc1cccc(-c2cc(C(=O)NCCN3CCOCC3)no2)c1 | 0.49
COc1ccc(NC(=S)NCCCN2CCOCC2)cc1 | -0.5
CCCc1ccc(OCc2nc(-c3ccc(NC(=O)c4cccs4)cc3)no2)cc1 | 15.6
Cc1ccccc1OCc1nc(-c2ccc(NC(=O)c3ccco3)cc2)no1 | 19.3
Cc1ccc(-n2c(-c3ccncc3)n[nH]c2=S)cc1 | -9.92
Cc1cc2oc(C(=O)N(Cc3cccs3)C3CCS(=O)(=O)C3)cc(=O)c2cc1Cl (stereo unspecified) | 0.6
O=C(NCCc1ccccc1)C1CCN(Cc2ccccc2F)CC1 | 0.69
CCCSc1nnc(Cn2c(=O)sc3ccccc32)n1C | 3.51
CC1(C)Cc2c(sc(NC(=O)COc3ccccc3)c2C#N)C(C)(C)N1 | -3.34
CCOC(=O)c1c(NC(=O)C2COc3ccccc3O2)sc(C)c1C (stereo unspecified) | -3.73
Cc1ccc(OCC(=O)Nc2sc3c(c2C#N)CC(C)(C)NC3(C)C)cc1 | 10.1
CCOC(=O)c1c(NC(=O)C2COc3ccccc3O2)sc(C(C)=O)c1C (stereo unspecified) | -3.37
CCOC(=O)c1cc2occc2n1CCCN1C(=O)c2ccccc2C1=O | -1.25
CCc1cc2ccc(OC)cc2nc1SCC(=O)NNC(C)=O | 2.9
CC(=O)N(NC(N)=O)C(C)CC(=O)C1C(C)C=CCC1(C)C (stereo unspecified) | -4.41
CC(c1nnnn1C(C)(C)C)N(Cc1cccnc1)Cc1ccccc1Cl (stereo unspecified) | 11.3
O=C(Cc1cc(=O)[nH][nH]1)N/N=C/c1ccccc1Cl | 0.78
O=[N+]([O-])c1ccc(/C=N/N/C(=N/c2ccccn2)c2ccccn2)cc1 | 6.35
O=C(COc1ccccc1[N+](=O)[O-])N/N=C/c1ccc(O)c([N+](=O)[O-])c1 | -1.06
C=CCNC(=S)NNC(=O)c1ccc(=O)n(Cc2ccc(Cl)cc2Cl)c1 | 2.51
COC(=O)/C(=C1/Oc2ccc(C)cc2S1)C(F)(F)F | 1.01
COC(=O)/C(=C1/Oc2ccc(C(C)(C)C)cc2S1)C(F)(F)F | -3.79
